# Screen size: about 310,000 compounds; about 14,000 (4.5%) showed an effect of 50% or more. The effect is printed as a negative number. Many of the other results were omitted from the sample, so strong results are more common in it than they were.
# Biological target: human ether-à-go-go-related gene (hERG) potassium channel (human, UniProt Q12809)
# Experiment: primary screen, population patch clamp on CHO cells stably expressing hERG; higher = less effect of the substance
# 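Further: peak tail current of the secondary pulse compared with the same well before compound.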
# human ether-à-go-go-related gene (hERG) potassium channel, sequence (Q12809 whole entry, looked up): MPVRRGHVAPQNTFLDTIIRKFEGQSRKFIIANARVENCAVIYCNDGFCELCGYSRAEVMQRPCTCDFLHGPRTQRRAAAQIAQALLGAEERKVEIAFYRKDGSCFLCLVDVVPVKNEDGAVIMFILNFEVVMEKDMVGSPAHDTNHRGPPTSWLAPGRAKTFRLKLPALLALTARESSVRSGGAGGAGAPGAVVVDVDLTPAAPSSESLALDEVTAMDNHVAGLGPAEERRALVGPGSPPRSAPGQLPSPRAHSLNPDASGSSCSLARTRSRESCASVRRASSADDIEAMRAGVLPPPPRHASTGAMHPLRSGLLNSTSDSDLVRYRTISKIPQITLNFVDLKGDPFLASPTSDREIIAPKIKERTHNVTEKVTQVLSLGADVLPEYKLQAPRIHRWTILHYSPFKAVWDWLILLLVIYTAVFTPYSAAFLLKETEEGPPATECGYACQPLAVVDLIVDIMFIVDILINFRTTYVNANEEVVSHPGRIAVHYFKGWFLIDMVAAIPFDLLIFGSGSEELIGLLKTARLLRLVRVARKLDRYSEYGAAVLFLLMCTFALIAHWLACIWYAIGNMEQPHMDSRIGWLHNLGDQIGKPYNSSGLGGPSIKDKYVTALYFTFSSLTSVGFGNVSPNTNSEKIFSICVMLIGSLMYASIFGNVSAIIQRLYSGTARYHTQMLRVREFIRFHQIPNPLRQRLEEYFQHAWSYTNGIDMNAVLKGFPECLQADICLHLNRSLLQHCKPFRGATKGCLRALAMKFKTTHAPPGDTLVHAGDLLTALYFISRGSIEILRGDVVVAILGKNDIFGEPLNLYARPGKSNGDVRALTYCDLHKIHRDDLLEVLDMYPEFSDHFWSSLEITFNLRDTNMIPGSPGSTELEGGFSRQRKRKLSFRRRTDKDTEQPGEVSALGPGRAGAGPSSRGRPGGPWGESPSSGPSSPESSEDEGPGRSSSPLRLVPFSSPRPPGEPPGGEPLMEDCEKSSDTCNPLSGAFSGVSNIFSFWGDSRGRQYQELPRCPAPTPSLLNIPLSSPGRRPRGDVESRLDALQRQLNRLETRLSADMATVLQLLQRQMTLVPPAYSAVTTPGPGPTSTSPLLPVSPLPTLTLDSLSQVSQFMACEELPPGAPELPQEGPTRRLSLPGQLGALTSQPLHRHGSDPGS
row,SMILES,"hERG current change (%, negative = inhibition) at 10uM"
1,CN1CCN(C(=S)c2ccc(-c3cc(Cl)ccc3Cl)o2)CC1,-20.7%
2,Cc1cc(=O)n2nc(N3CCCC(C(=O)NCc4cccc(Br)c4)C3)sc2n1 (stereo not shown),-30.2%
3,CN(C)CCCNc1nc(-c2ccccc2)c2c(c1C#N)CC(C)(C)OC2,-57.4%
4,CC1(C)Cc2c(cnn2-c2cccc(F)c2)C(NC(=O)c2csnn2)C1 (stereo not shown),-78.3%
5,CC(=O)NC(Cc1cc(C)ccc1C)C(=O)N1CCN(C(=O)c2ccccc2Br)CC1 (stereo not shown),-0.358%
6,O=C(Cc1ccccc1)N/N=C/c1ccc(-c2ccc([N+](=O)[O-])cc2)o1,4.21%
7,O=C1c2ccccc2S(=O)(=O)c2cc(C(=O)N3CCN(c4ccccc4)CC3)ccc21,-25%
8,O=C(Nc1ccc(F)cc1)N(CCCN1CCOCC1)Cc1cc2cc3c(cc2[nH]c1=O)OCO3,-49.3%
9,Cc1c(C(=O)N2CCCc3ccccc32)oc2ccc(S(=O)(=O)N3CCOCC3)cc12,-44.2%
10,Cn1c(=S)c2[nH]c(SCCN3CCCC3)nc2n(C)c1=O,10.5%
11,CC(=O)Nc1ccc(C(=O)OCCC(C)C)cc1,-17.4%
12,CN(C)CCP(=O)(c1ccccc1)c1ccccc1,13.4%
13,COc1ccc2cc(-c3[nH]ncc3CN3CCCC3c3nonc3C)ccc2c1 (stereo not shown),0.998%
14,COc1ccc(-n2cc(-c3ccccc3)c3c(N4CCN(CCO)CC4)ncnc32)cc1,-42%
15,CC/C(=C/c1sc2ccccc2[n+]1CC)SC.COS(=O)(=O)[O-],0.104%
16,Cc1cc(C)nc(N2CCCC(C(=O)NCc3ccc4c(c3)OCO4)C2)n1 (stereo not shown),20.9%
17,CC(C)N1CCc2c(sc(NC(=O)c3ccco3)c2C(N)=O)C1.Cl,-6.82%
18,CCOC(=O)C1(C)/C(=N/Nc2ccccc2Cl)C(=O)C(=O)N1c1ccccc1 (stereo not shown),6.03%
19,O=C(CSc1nc(=O)n2ccccc2n1)N1CCCc2ccccc21,-16.8%
20,CCCn1c(=O)[nH]c(=O)c2c1nc(-c1ccc(OC)c(Br)c1)n2CCOC,-20.1%
21,COc1cc(CNCCCCO)ccc1OCc1ccccc1F.Cl,-14.2%
22,COc1ccccc1N1CCN(CCCNC(=O)C2CCCN(c3ncnc4c3nc3n4CCCCC3)C2)CC1 (stereo not shown),-40.3%

row,SMILES,"hERG current change (%, negative = inhibition) at 10uM"
1,O=C(Cc1ccc(Cl)cc1)NCCS(=O)(=O)N1CCN(c2ccccc2F)CC1,-10.6%
2,O=C(COc1ccccc1O)Nc1ccc(Cl)cc1,5.23%
3,O=C(NCc1ccccc1Cl)C1CCN(S(=O)(=O)c2ccc(-n3cnnn3)cc2)CC1,-27.3%
4,CCn1c(SCC(=O)Nc2cc(S(=O)(=O)N3CCOCC3)ccc2OC)nnc1-c1ccncc1,13.8%
5,O=C(C[n+]1ccccc1)N/N=C/c1ccccc1[N+](=O)[O-].[Cl-],40.2%
6,COc1ccc2[nH]c(=O)c(CN(CCN3CCCC3)C(=O)Nc3ccccc3Cl)cc2c1,-47.6%
7,COc1ccccc1C(CC(=O)Nc1nccs1)c1ccco1 (stereo not shown),2.68%
8,COc1ccccc1N1CCN(C(=O)C(C)N(c2ccccc2)S(C)(=O)=O)CC1 (stereo not shown),5.64%
9,CCN1CCN(c2nc3c(c(=O)[nH]c(=O)n3C)n2CCCc2ccccc2)CC1,-79.2%
10,Cc1nnc(-c2ccc(N3CCCCCC3)c([N+](=O)[O-])c2)o1,-4.52%
11,CCCNC(=O)c1nn2cc(Br)cnc2c1Cl,-73.2%
12,CCN1CCN(CCCNC(=O)C2CCN(c3nnc(-n4cccc4)s3)CC2)CC1,-3.56%
13,COc1cccc(C(c2c(O)nc(SC)n(C)c2=O)c2c(O)nc(SC)n(C)c2=O)c1,0.717%
14,O=C(CSc1nc(=O)n2ccccc2n1)N1CCN(c2ccccc2)CC1,-27.7%
15,Fc1ccccc1N1CCN(Cc2nc(-c3ccccc3)no2)CC1,-6.65%
16,CCn1cc(C(=O)O)c(=O)c2cnc(N3CCN(C(=S)Nc4ccccc4C(F)(F)F)CC3)nc21,6.26%
17,O=C(/C=C/c1ccc(Cl)cc1)N(Cc1ccccc1)C1CCS(=O)(=O)C1 (stereo not shown),-75%
18,Nc1nc(NC(=O)c2ccccc2)nn1-c1ccccc1,-70.9%
19,N/C(=N/OCC(=O)Nc1cccc2ccccc12)c1nonc1N,-14%
20,COc1ccc(CN2CCN(C3CCOCC3)CC2CCO)c(C)c1C (stereo not shown),-12.4%
21,O=C(CN1CCN(C(c2ccccc2)c2ccccc2)CC1)N1N=CCC1c1ccccc1 (stereo not shown),-50.1%
22,c1ccc(CCN(Cc2ccccc2)Cc2nc(C3CC3)no2)cc1,10.2%

row,SMILES,"hERG current change (%, negative = inhibition) at 10uM"
1,CC(=O)c1c(C)[nH]c(C(=O)OCC(=O)N2CC(C)OC(C)C2)c1C (stereo not shown),20.7%
2,O=C(c1ccc(Cl)cc1)C1CCCN(Cc2ccon2)C1 (stereo not shown),-18%
3,CCN(CC)S(=O)(=O)N1CCC(C(=O)NCc2ccc(C)cc2)CC1,-16.9%
4,Cc1c(C)n2c3c(cccc13)CC2,-0.781%
5,COC(=O)c1cc(NC2c3ccccc3C(=O)N2c2ccc(Cl)cn2)cc(C(=O)OC)c1 (stereo not shown),19.5%
6,O=C(NC(=S)Nc1cccc(F)c1)c1cccc([N+](=O)[O-])c1,20.6%
7,Cc1cccc(OC(=O)Cn2c(C(F)(F)F)nc3ccccc32)c1,17.6%
8,N#CC(C#N)=C1C=CC=CN1/C(=C\c1ccco1)C(=O)c1ccccc1,-57.8%
9,COc1ccc(-n2c(-c3ccc(Br)cc3)nc(=S)c3c2CCCC3)cc1,-1.32%
10,CN1CCN(c2c(/C=N/O)c3ccccc3n2C)CC1,-51.5%
11,Fc1cccc(-c2oncc2-c2nnnn2-c2ccc(Cl)cc2)c1,-13.9%
12,CC(=O)c1ccc(NC(=O)CSc2nnc(-c3ccco3)c(-c3ccco3)n2)cc1,-33%
13,COC(=O)c1cc(O)cc(OC)c1C(=O)c1c(O)cc(C)cc1O,4.87%
14,COc1ccc(C(=O)NC2CC3CCCC(C2)N3Cc2ccccc2)cc1 (stereo not shown),-53.5%
15,Cc1cnc(NC(=O)c2ccco2)s1,13.9%
16,NC(=O)C1CCN(C(=O)Cc2ccsc2)CC1,-1.15%
17,Cl.Fc1ccc(CN2C3=NCCCN3c3ccccc32)cc1,-71.2%
18,O=C(CN1CCN(CC(=O)Nc2ccc(Cl)cc2)CC1)Nc1ccc(F)cc1,-76.9%
19,Cn1c(=O)n(Cc2ccc(Cl)cc2)c(=O)c2c1nc1n2CCN1Cc1ccco1,-21.5%
20,Cc1cccc(CN2CCN(c3nc4nonc4nc3NC3CC3)CC2)c1,-4.44%
21,CCn1cc(CN2CCC(n3nccc3NC(=O)C3CCCC3)CC2)cn1,-6.15%
22,O=C(c1ccncc1)N1c2ccccc2Sc2ccccc21,18.2%

row,SMILES,"hERG current change (%, negative = inhibition) at 10uM"
1,O=C(CN1CCCCC1)N1CCCc2ccccc21.O=C(O)C(=O)O,2.82%
2,Cc1cc(C(=O)OCC(=O)Nc2cccc(F)c2)c(C)n1C1CC1,-2.59%
3,Cc1cc(C)nc(CCNC(=O)c2cc(COc3c(F)cccc3F)on2)n1,4.72%
4,CC(C(=O)Nc1cccnc1)n1cc([N+](=O)[O-])cn1 (stereo not shown),17.7%
5,CCN(CC(=O)NCc1cccnc1)S(=O)(=O)c1ccc(OC)cc1,-28.3%
6,CCCN1CCc2c(sc(NC(=O)C3CCN(S(=O)(=O)c4cccs4)CC3)c2C(N)=O)C1.Cl,-61.3%
7,O=C(NC1CC1)C1CCN(C2CCN(C(=O)c3ccc(C(F)(F)F)cc3)CC2)CC1,-56.4%
8,CC(C)n1cc(CN2CCC(C(=O)Nc3cccc(-c4cccc(Cl)c4)c3)CC2)cn1,-85.1%
9,CC1CCCC(N2CCN(C(=O)c3ccc(F)cc3)CC2)C1 (stereo not shown),-44.1%
10,CC(=O)N1c2ccc(S(=O)(=O)N(C)c3cc(C)ccc3C)cc2CC1C (stereo not shown),-8.67%
11,COc1ccc(C(=O)c2sc3nc(-c4ccccc4)ccc3c2N)cc1OC,18.1%
12,O=C(O)c1ccccc1C(=O)NCc1cccnc1,-32.8%
13,Cc1noc(C)c1CSc1nc2ccccc2s1,-10.1%
14,O=C(/C=C/c1ccc([N+](=O)[O-])cc1)c1cccnc1,-53%
15,CCN1CCC(N2CCN(c3ccccc3OC)CC2)CC1,11.7%
16,Cc1ccccc1C(=O)NC1CC2CCC(C1)N2Cc1ccccc1 (stereo not shown),-25%
17,CCOC(=O)C1CCN(C(=O)CCNS(=O)(=O)c2ccc3c(c2)CCN3C(=O)CC)CC1,7.82%
18,COc1cc(/C=C/C(=O)O)ccc1OS(=O)(=O)c1c(C)cc(C)cc1C,-43.2%
19,CCC(C)(C)NC(=O)C(OC(=O)c1ccco1)c1ccccc1F (stereo not shown),13.4%

# From publication PMC4336329 (PLoS ONE, 2015)
